GPR151 ag = activators of human GPR151; Q8TDV0; PathHunter beta-arrestin GPR151 cells, luminescence; activation, % at 11.2 µM; actives 1% (n = 650,000); AID 1508602; in the data active = activation above about 4.9%
TEAD-YAP block = TEAD-YAP interaction inhibition | inhibition, % at 9.12 µM | AID 1259422 | actives 1.4% (n = 640,000) | HEK-TIYL cells, TEAD-Gal4/YAP UAS-luciferase luminescence; in the data active = inhibition above about 32%
MITF primary = inhibitors of human MITF. O75030. AlphaScreen MITF homodimerization, bead proximity signal. inhibition, % at 2.6 µM. actives 0.91% (n = 650,000); in the data active = inhibition above about 50%
Target sequence (O75030 whole entry, looked up): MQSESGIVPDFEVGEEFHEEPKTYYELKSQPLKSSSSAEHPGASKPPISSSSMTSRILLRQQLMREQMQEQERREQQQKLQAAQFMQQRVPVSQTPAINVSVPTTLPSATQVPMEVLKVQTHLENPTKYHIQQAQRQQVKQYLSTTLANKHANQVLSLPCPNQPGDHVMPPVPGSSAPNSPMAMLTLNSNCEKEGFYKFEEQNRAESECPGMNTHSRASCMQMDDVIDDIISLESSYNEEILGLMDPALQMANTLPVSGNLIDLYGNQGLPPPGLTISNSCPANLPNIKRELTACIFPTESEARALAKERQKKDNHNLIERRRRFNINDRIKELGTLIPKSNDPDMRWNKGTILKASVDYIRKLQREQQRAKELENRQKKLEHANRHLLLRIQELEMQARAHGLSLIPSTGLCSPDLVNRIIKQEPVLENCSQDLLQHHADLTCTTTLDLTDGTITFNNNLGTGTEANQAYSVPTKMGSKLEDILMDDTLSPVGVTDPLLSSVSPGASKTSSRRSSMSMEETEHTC
FBW7 act = activators of human E3 ligase FBW7; normalized activity (activation), % at 26.1 µM; AlphaScreen FBW7–phospho-cyclin E peptide binding, activator screen; Q969H0; actives 0.13% (n = 650,000); in the data active = normalized activity above about 1.9%;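 note: purified mutant Fbw7 with reduced substrate affinity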
Hits are given with their value; - = inactive. Compounds with a hit are over-represented: about 3.5% of the library has one in this group of screens.

SMILES	GPR151 ag	TEAD-YAP block	MITF primary	FBW7 act
Cc1cc(C(=O)Nc2cccc(O)c2)ccc1[N+](=O)[O-]	-	-	-	-
Cc1cccc(OCCCCNCCO)c1C	-	-	-	-
Cc1c(C)c2ccc(O)c(O)c2oc1=O	-	-	-	-
CCOC(=O)c1ccc(N2N=C(C(F)(F)F)/C(=C/C=C/c3ccco3)C2=O)cc1	-	-	64	-
Cc1ccc2sc(-c3ccc(NC(=O)C(C)(C)C)cc3)nc2c1	-	37	-	-
Cc1ccc(C(=O)COC(=O)CN2C(=O)C3C4CCC(C4)C3C2=O)cc1[N+](=O)[O-] (stereo not given)	-	-	-	-
CCOC(=O)Cc1csc(Nc2ncnc(N)c2[N+](=O)[O-])n1	-	-	-	-
CCOc1cc(S(=O)(=O)NCc2ccncc2)ccc1F	-	53.9	-	-
CCC(=N\Nc1nc(C)cc(=O)[nH]1)/C(CC)=N/Nc1nc(C)cc(=O)[nH]1	-	-	-	-
Cc1cc(NC(=O)c2ccc3c(c2)OCCO3)no1	-	79.2	-	-
Cc1cncc2cccc(S(=O)(=O)N3CCCN(C(=O)CN)C[C@@H]3C)c12	-	36	-	-
CCCCN(C)c1ncnc(N)c1[N+](=O)[O-]	-	41	-	-
O=C1NC2(CCN(C(=O)c3csc4c3CCCC4)CC2)Nc2ccccc21	-	40	-	-
Cc1cc(C)c(S(=O)(=O)N2CCc3ccccc32)cc1[N+](=O)[O-]	-	63.5	-	-
Cc1cccc(N=C(NN)c2ccc3ccccc3n2)c1	-	66	-	-
c1ccc(-c2cnn(-c3ccnc(Nc4ccc(N5CCOCC5)cc4)c3)c2)cc1	-	45	-	-
Oc1cc2c(cc1O)C1c3ccc(O)c(O)c3OCC1(O)C2 (stereo not given)	-	-	116	-
COc1ccccc1C(=O)N1CCN(c2ccc([N+](=O)[O-])cc2)CC1	-	-	-	-
COc1cc(Nc2nccn3c(-c4ccsc4)cnc23)cc(OC)c1OC	-	55	-	-
N/C(=N\OC(=O)/C=C/c1ccc(Br)cc1)c1ccccn1	-	39.2	-	-
COc1ccc(O)c(CN2CCC3(CC2)CC3C(=O)Nc2ccccc2OC)c1 (stereo not given)	-	-	-	-
CCC(=O)NC(c1ccccc1OC)c1cc([N+](=O)[O-])c2cccnc2c1O (stereo not given)	-	-	97.6	-
NC(=S)N/N=C/c1cccc(O)c1O	-	-	106	-
COc1ccc2occ(C(=O)COc3ccc(Br)cc3C#N)c2c1	-	57	-	-
COc1cc2nc(Cl)nc(NCc3cccc(C(F)(F)F)c3)c2cc1OC	-	-	-	-
SMILES	GPR151 ag	TEAD-YAP block	MITF primary	FBW7 act
CC(=O)NC1=NN(C(C)=O)C(C)(c2ccc(F)cc2)S1 (stereo not given)	-	37	-	-
C/C(=N\NC(=O)c1ccc([N+](=O)[O-])cc1Cl)c1ccc(O)cc1O	-	-	-	-
O=C(CSC1=NC(=O)C(Cc2ccccc2)C(=O)N1)Nc1ccccc1 (stereo not given)	-	-	-	-
Cc1ccccc1CN1CCC(N2CCCC2)CC1	-	-	-	-
COc1cc(CN2CCN(Cc3cccc(C)c3)CC2)cc(OC)c1	-	-	-	-
COc1ccc(/C=C/CN2CCc3nnc(C(NS(C)(=O)=O)C(C)C)n3CC2)cc1 (stereo not given)	-	-	-	-
Cc1ccc(NC(=O)/C=C\C(=O)O)cc1	-	-	-	-
O=C(OCc1ccccc1)N1CCN2C(=O)[C@H]3CCCN3C(=O)[C@H]2C1	-	-	-	-
CC(C)(C)Nc1ncnc2c1cnn2-c1ccccc1	-	44.6	-	-
CCC(C)(C(=O)NC1CCCC1)N(Cc1ccco1)C(=O)CNC(=O)c1ccccc1 (stereo not given)	-	-	-	2.3
Cc1ccc(-c2cnc(NC3CC3)nc2)cc1	-	54.5	-	-
CCC(=O)NC(c1ccc(OC)c(OC)c1)c1cc(Cl)c2cccnc2c1O (stereo not given)	-	46	-	-
CCOC(=O)C(C)Oc1ccc2cc(-c3ccc(OC)c(OC)c3)c(=O)oc2c1 (stereo not given)	-	-	-	2.3
Cc1ccc(/C=C2\SC(=S)N(/N=C/c3ccc(C)o3)C2=O)o1	-	-	54	-
CCCNc1nc(-c2ccc(N3CCOCC3)nc2)nc2c1ncn2Cc1ccc(C(F)(F)F)cc1	-	-	-	-
CCOc1ccc(-c2cc(=O)c3cc(O)ccc3o2)cc1	-	47	-	-
O=C(Nc1cc(Cl)ccc1Cl)c1cc(Br)cc(Br)c1O	-	34	-	-
CN1CCC(=NNC(=O)c2ccccc2)CC1	-	-	-	-
COc1ccc(C(NC(C)=O)c2c(OC(C)=O)ccc3ccccc23)cc1 (stereo not given)	-	62	-	-
COc1ccc(C(=O)N2CCN(CCNC(=O)C(=O)Nc3ccccc3)CC2)cc1	-	-	-	-
CC(C)(C)NS(=O)(=O)c1ccc(NC(=O)c2ccc(C(C)(C)C)cc2)cc1	-	-	-	-
CC(C)(C)c1ccc(/C=N\NC(=O)c2ccccn2)cc1	-	35	-	-
CCOc1ccccc1CN1CCN(Cc2cc(=O)c3ccccc3[nH]2)CC1CCO (stereo not given)	-	48	-	-
O=C(Nc1cc(C(F)(F)F)cc(Cl)n1)C1COc2ccccc2O1 (stereo not given)	-	-	-	1.9
COc1ccc(C(=O)/C=C/Nc2ccc(Br)cc2)cc1OC	-	-	-	-
SMILES	GPR151 ag	TEAD-YAP block	MITF primary	FBW7 act
O=C1C2C3C=CC(O3)C2C(=O)N1c1ccc(Cl)cc1Cl (stereo not given)	-	-	-	-
Oc1c(C(O)(C(F)(F)F)C(F)(F)F)ccc2cccnc12	-	49	-	-
C=CCOc1cccc(C(=O)Nc2cc(C)ccc2OC)c1	-	-	-	-
CCOC(=O)c1sc2nc(SCc3ccc(C(C)(C)C)cc3)n(Cc3ccccc3)c(=O)c2c1C	-	-	-	-
O=S(=O)(NCC1CCCO1)c1ccc(Oc2ccc(S(=O)(=O)NCC3CCCO3)cc2)cc1 (stereo not given)	-	59	-	-
COc1ccc(N2C(=O)c3ccccc3NC2c2ccc(-c3ccc([N+](=O)[O-])cc3)o2)cc1 (stereo not given)	-	41	-	-
Fc1ccc(CN2CCOc3ccc(-c4ccncc4)cc32)cc1	-	43.5	-	-
COc1ccc(C(=O)Oc2ccc(F)cc2)cc1	-	-	-	-
Cc1cc(NCCN2CCOCC2)nc(Nc2ccc(N3CCOCC3)cc2)n1	-	-	-	-
COC(=O)c1ccc(-c2nc3cc(N)ccc3o2)cc1	-	72	-	-
CC1=C(C#N)C(=O)N(CCCO)C(=O)/C1=C\c1ccc(-c2cc(C)c(C)cc2[N+](=O)[O-])o1	-	-	-	-
Cc1cccc2nc(NC(=O)c3ccc(Oc4ccccc4)cc3)sc12	-	52	-	-
C=CCOC(=O)C1=C(C)NC(SCC(=O)Nc2ccccc2CC)=C(C#N)C1c1ccco1 (stereo not given)	-	-	-	-
N#CC1=C(N)Oc2c(sc3ccccc23)C1c1cccc([N+](=O)[O-])c1 (stereo not given)	-	53.1	-	-
CCC(=O)NC(c1ccc(C(C)C)cc1)c1cc([N+](=O)[O-])c2cccnc2c1O (stereo not given)	-	-	-	-
Nc1ccc2oc(-c3cccc4c(Br)cccc34)nc2c1	-	65	-	-
O=C(N/N=C/c1cc(Cl)ccc1O)c1cccs1	-	55.4	-	-
NC(CSC1CCCCO1)C(=O)O (stereo not given)	-	-	-	-
COCCN(C(=O)c1ccc(OC2CCN(CCc3ccccc3)CC2)cc1)C(C)C	-	-	-	-
COc1ccc(/C=N/NC(=O)c2cc(-c3cccc(OC)c3)n[nH]2)cc1	-	-	-	-
